In PubChem BioAssay:
The source made the active and inactive calls.

What was measured:
[1] = small molecules captured by biotinylated probe aFSTL3 – biochemical, small-molecule microarray, fluorescence 635/667, stem cell growth factor project, primary screen (AID 1064); conditions: higher = more signal;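 note: measures binding of the biotinylated anti-FSTL3 antibody to printed compounds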
[2] = binders from COS7 lysate, DM2A8 probe, primary screen, torsin A project, cell lysate, small-molecule microarray, fluorescence 635/667 (AID 1065); conditions: higher = more signal, COS7 lysate expressing mutant human TOR1A
[3] = small molecules captured by biotinylated probe aFGF2 – biochemical, small-molecule microarray, fluorescence 635/667, stem cell growth factor project, primary screen (AID 1067); conditions: higher = more signal;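 note: measures binding of biotinylated aFGF2 protein to printed compounds on slides; z-score merges feature fluorescence and signal-to-noise across triplicate slides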
[4] = small molecules captured by biotinylated probe aFGF10 – biochemical, small-molecule microarray, fluorescence 635/667, stem cell growth factor project, primary screen (AID 1071); conditions: higher = more signal;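 note: score merges 667 nm spot intensity and signal to noise from triplicate slides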
[5] = target: Neurogenic locus notch homolog protein 2 (Homo sapiens) (UniProt Q04721); experiment: small molecules binding Notch2 protein – biochemical, small-molecule microarray, 635 nm fluorescence, stem cell growth factors, primary screen (AID 1073); conditions: higher = more signal
Neurogenic locus notch homolog protein 2 (Homo sapiens), sequence (Q04721 whole entry, looked up, canonical isoform): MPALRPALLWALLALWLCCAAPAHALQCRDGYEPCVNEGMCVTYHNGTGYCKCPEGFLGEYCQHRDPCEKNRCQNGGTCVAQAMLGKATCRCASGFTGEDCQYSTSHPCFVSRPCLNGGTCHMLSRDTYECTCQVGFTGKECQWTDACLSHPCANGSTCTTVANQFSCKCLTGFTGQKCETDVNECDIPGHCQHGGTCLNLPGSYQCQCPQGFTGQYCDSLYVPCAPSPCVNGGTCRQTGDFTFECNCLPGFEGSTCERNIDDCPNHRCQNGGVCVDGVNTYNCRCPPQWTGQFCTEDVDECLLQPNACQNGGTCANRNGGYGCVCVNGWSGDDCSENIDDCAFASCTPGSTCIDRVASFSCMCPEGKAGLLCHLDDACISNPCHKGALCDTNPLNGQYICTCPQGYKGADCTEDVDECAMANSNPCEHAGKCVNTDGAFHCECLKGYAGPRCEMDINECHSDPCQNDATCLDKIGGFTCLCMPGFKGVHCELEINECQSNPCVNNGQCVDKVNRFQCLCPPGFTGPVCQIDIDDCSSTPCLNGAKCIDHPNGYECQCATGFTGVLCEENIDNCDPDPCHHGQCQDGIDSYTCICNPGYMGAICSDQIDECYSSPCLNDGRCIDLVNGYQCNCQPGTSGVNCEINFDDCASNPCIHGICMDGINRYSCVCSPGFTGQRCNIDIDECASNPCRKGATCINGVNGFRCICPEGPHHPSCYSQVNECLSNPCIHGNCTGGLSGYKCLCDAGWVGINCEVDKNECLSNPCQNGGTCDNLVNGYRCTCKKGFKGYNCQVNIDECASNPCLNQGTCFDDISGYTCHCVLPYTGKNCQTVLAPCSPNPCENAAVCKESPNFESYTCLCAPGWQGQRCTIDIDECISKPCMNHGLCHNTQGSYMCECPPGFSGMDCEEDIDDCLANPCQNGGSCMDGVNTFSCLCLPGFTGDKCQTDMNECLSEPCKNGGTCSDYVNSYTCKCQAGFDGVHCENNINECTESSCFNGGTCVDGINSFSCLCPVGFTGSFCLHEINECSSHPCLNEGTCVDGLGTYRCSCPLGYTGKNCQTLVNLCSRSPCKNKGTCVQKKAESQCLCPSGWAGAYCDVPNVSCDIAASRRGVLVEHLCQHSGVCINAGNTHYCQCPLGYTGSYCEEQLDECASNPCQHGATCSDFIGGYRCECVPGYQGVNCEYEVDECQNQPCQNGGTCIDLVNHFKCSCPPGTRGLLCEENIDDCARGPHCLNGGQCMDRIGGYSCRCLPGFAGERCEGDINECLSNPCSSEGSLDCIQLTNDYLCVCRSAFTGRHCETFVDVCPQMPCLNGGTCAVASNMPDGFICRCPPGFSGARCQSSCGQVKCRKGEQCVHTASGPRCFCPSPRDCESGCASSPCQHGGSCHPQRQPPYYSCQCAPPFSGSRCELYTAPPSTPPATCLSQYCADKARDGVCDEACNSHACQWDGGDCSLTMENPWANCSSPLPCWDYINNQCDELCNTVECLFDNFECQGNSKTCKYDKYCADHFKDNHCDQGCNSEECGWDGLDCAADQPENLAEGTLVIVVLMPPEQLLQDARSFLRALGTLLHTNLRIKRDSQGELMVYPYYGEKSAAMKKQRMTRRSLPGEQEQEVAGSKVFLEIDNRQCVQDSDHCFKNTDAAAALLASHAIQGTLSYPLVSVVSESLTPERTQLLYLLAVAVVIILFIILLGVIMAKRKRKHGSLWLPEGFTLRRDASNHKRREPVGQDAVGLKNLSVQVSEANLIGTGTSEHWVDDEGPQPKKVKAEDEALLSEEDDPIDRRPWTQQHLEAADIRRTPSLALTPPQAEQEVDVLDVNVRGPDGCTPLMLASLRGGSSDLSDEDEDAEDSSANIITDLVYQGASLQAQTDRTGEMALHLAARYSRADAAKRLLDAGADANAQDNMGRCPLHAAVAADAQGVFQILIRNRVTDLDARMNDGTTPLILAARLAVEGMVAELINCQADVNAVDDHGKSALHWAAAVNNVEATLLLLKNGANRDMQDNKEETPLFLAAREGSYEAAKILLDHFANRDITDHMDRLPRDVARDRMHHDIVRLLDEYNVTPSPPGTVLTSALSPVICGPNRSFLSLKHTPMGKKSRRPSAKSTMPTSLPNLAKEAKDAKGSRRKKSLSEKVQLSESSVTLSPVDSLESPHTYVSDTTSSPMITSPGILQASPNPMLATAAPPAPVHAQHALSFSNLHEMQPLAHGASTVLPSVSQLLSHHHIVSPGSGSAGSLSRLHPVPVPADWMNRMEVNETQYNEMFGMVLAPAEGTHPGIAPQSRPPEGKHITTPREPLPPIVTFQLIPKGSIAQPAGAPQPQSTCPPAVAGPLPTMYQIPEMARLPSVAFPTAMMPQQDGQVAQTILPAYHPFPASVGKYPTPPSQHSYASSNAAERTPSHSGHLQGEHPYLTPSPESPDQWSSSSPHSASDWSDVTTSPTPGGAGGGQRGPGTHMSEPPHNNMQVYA

[6] = target: Pro-neuregulin-1, membrane-bound isoform (Homo sapiens) (UniProt Q02297); experiment: small molecules binding neuregulin-1 protein – biochemical, small-molecule microarray, fluorescence 635/667, psychiatric disease protein project, primary screen (AID 1075); conditions: NRG1 binding, 635 nm fluorescence, higher = more signal;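 note: score combines 667 nm spot fluorescence with signal to noise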
Pro-neuregulin-1, membrane-bound isoform (Homo sapiens), sequence (Q02297 whole entry, looked up, the tested form may be a part, canonical isoform): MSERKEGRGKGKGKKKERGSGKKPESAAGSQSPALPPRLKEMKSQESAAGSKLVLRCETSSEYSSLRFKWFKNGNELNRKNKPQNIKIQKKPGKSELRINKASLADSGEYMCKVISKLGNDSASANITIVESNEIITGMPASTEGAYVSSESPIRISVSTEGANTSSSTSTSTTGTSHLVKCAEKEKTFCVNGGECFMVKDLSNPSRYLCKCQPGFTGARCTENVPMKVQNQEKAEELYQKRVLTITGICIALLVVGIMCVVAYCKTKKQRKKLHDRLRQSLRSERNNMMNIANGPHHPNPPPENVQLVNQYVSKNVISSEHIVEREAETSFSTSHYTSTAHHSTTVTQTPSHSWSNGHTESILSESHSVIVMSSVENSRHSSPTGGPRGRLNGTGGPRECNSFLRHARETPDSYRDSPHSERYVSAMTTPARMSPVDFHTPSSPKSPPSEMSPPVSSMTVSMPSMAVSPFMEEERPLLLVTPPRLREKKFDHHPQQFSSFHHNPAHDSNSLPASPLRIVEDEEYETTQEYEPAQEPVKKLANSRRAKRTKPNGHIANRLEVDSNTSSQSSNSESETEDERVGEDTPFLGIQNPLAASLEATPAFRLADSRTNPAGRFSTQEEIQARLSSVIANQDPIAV

[7] = tested on: Neuregulin-1 EGF-like domain; experiment: small molecules binding NRG1 EGF domain – biochemical, small-molecule microarray, 635 nm fluorescence, primary screen (AID 1081); conditions: higher = more signal;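 note: binding of the protein to compounds printed on small-molecule microarray slides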
[8] = FRG1 expression reporter modulators in myotubes – cell-based, C2C12 myotubes, firefly/Renilla luciferase, luminescence, FRG1 inhibition for FSHD, primary screen (AID 1084); conditions: FRG1 promoter luciferase, higher = more signal, called active from +8 up or from −8 down
[9] = small molecules captured by biotinylated probe aFST – biochemical, small-molecule microarray, fluorescence 635/667, stem cell growth factor project, primary screen (AID 1086); conditions: higher = more signal;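 note: score merges 667 nm fluorescence with signal-to-noise of each printed compound spot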
[10] = binders of probe aHhip on microarray, primary screen, stem cell growth factor project, biochemical, small-molecule microarray, fluorescence 635/667 (AID 1087); conditions: higher = more signal;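 note: score merges spot fluorescence at 667nm with spot signal to noise ratio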
[11] = tested on: PRMT1 (protein arginine N-methyltransferase 1); experiment: small molecules binding arginine methyltransferase PRMT1 – biochemical, small-molecule microarray, 635 nm fluorescence, primary screen (AID 1088); conditions: higher = more signal;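 note: binding of Prmt1 protein to compounds spotted on small-molecule microarray slides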
[12] = growth effects on S. cerevisiae YJM789 – YJM789 clinical isolate, OD600, 24 h, basal, primary screen (AID 1089); conditions: higher = more signal, called active from +8 up or from −8 down;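 note: growth of clinical yeast isolate S. cerevisiae YJM 789 seeded 1000 cells per well; test concentration not given here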
[13] = S. pombe growth modifiers, basal conditions – strain 972, OD600, 24 h, no modulator, primary screen (AID 1090);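 note: basal condition with compound alone and no growth modifier present; test concentration not given here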; conditions: S. pombe 972 growth, higher = more signal, called active from +8 up or from −8 down
[14] = budding yeast growth modifiers under rapamycin – strain BY4716, OD600, 96 h, primary screen (AID 1091); note: test concentration not given here; conditions: S. cerevisiae BY4716 + rapamycin, higher = more signal, called active from +8 up or from −8 down
[15] = target: Torsin-1A-interacting protein 2 (Homo sapiens) (UniProt Q8NFQ8); experiment: small molecules binding lysate-expressed LULL1 – cell lysate, human LULL1 lysate, 635/667 nm fluorescence, primary screen (AID 1092); conditions: small-molecule microarray, hLULL1 lysate binding, 635 nm fluorescence; higher = more signal;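 note: probe is lysate of COS7 cells overexpressing human LULL1; score merges per-feature 667 nm fluorescence with signal-to-noise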
Torsin-1A-interacting protein 2 (Homo sapiens), sequence (Q8NFQ8 whole entry, looked up): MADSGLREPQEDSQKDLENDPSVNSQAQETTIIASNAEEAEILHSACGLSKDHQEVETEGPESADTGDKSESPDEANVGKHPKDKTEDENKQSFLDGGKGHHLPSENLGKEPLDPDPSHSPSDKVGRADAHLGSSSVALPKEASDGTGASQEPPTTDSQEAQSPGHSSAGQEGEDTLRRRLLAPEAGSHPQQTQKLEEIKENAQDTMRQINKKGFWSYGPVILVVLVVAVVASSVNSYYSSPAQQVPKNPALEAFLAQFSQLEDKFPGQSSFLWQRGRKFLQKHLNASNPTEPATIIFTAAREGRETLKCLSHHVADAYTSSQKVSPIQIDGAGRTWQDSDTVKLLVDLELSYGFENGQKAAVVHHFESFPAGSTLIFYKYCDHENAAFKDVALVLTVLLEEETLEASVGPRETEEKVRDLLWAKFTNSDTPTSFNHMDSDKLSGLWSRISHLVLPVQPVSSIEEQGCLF

[16] = optical density change of DRC41 E. coli – strain DRC41, OD650, 24 h, E. coli filamentation project, primary screen (AID 1093);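 note: MC1000 strain lacking acrAB efflux and sulA so SOS filamentation is blocked; test concentration not given here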; conditions: E. coli DRC41 growth, higher = more signal, called active from +8 up or from −8 down
[17] = probe aLefty2 binding to arrayed compounds – biochemical, biotinylated probe, 635/667 nm fluorescence, primary screen (AID 1094); conditions: small-molecule microarray, higher = more signal;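 note: score merges spot fluorescence near 667 nm with spot signal-to-noise ratio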
[18] = tested on: Noggin (protein binding on small-molecule microarray); experiment: small molecules binding Noggin protein – biochemical, 635/667 nm fluorescence, primary screen (AID 1095); conditions: 635 nm fluorescence, higher = more signal;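 note: score merges 667 nm feature fluorescence with signal to noise over triplicate slides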
[19] = target: Neurogenic locus notch homolog protein 3 (Homo sapiens) (UniProt Q9UM47); experiment: small molecules binding NOTCH3 protein – biochemical, 635/667 nm fluorescence, primary screen (AID 1096); conditions: small-molecule microarray, 635 nm fluorescence, higher = more signal
[20] = probe aEGFR binding to arrayed compounds – biochemical, biotinylated probe, 635/667 nm fluorescence, primary screen (AID 1097); conditions: small-molecule microarray, higher = more signal;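 note: probe is a biotinylated anti-EGFR antibody binding compounds printed on slides; score combines fluorescence near 667 nm and signal to noise of each spot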

SMILES	composite z-score [1]	composite z-score [2]	composite z-score [3]	composite z-score [4]	composite z-score [5]	composite z-score [6]	composite z-score [7]	z-score [8]	composite z-score [9]	composite z-score [10]	composite z-score [11]	z-score [12]	z-score [13]	z-score [14]	composite z-score [15]	z-score [16]	composite z-score [17]	composite z-score [18]	composite z-score [19]	composite z-score [20]
CCOC(=O)C1=C[C@@H](C(C)C)N(S(=O)(=O)c2ccc(C)cc2)[C@H]1c1ccc(C(C)C)cc1	-0.462	0.352	-0.0647	0.543	1.52	0.609	0.683	-1.89 (inactive)	0.937	-0.0754	1.25	0.129 (inactive)	2.04 (inactive)	0.612 (inactive)	3.02	-0.35 (inactive)	0.112	0.75	1.09	-0.0381
O=C1O[C@H](c2ccccc2)[C@H](c2ccccc2)N2[C@H]1[C@@H](C(=O)O)[C@]1(C(=O)Nc3ccc(C#CC4(O)CCCCCC4)cc31)[C@H]2c1ccc(OCCO)cc1	-0.133	-0.337	0.0201	0.564	0.263	1.85	1.14	1.11 (inactive)	1.07	-0.0994	1.37	2.28 (inactive)	0.219 (inactive)	0.124 (inactive)	3.58	-0.831 (inactive)	-0.124	-0.338	0.528	-0.216
CCCCC(O)C1C=CC2C(=O)N(C3CCCCC3)C(=O)C2N1Nc1ccc(OC)cc1 (stereo not given)	-0.362	0.139	-0.0056	0.441	1.45	1.29	1.13	0.405 (inactive)	0.583	0.107	1.19	0.595 (inactive)	0.241 (inactive)	1.15 (inactive)	2.77	0.202 (inactive)	0.165	0.5	1.1	-0.0661
COC(=O)[C@@]1(Cc2ccccc2N=[N+]=[N-])COC(c2ccc(OCCCO)cc2)=N1	1.34	2.03	-0.0706	-0.282	0.0164	1.24	1.21	-0.904 (inactive)	0.498	0.0176	1.24	-1.33 (inactive)	-11 (active)	-1.99 (inactive)	2.08	-0.574 (inactive)	0.137	-0.353	0.0418	-0.0762
C=C[C@H](C)[C@@H](O)c1ccc(O)c2ccccc12	-0.161	-0.0359	0.126	-0.749	-1	-0.329	-0.158	-0.202 (inactive)	-1.03	0.0274	-0.169	-0.968 (inactive)	-13.3 (active)	4.25 (inactive)	0.853	0.149 (inactive)	-0.254	-0.0597	-0.0004	-0.322
COC(=O)c1ccc(C(O)C2C=CC3C(=O)N(c4ccccc4)C(=O)C3N2Nc2ccc(C#N)cc2)o1 (stereo not given)	0.042	0.465	0.0394	0.865	1.33	0.665	1.34	0.447 (inactive)	0.478	-0.199	0.431	-0.0337 (inactive)	0.328 (inactive)	0.989 (inactive)	3.19	-1.07 (inactive)	-0.0478	0.284	0.927	-0.0446
CC(=O)C1=CCC(c2ccccc2)N(S(=O)(=O)c2ccc(C)cc2)C1 (stereo not given)	0.174	0.453	0.0592	0.679	0.691	0.628	1.23	-2.72 (inactive)	0.57	-0.0142	1.53	-1.31 (inactive)	0.888 (inactive)	4.92 (inactive)	2.6	-1.03 (inactive)	-0.0118	0.229	0.821	-0.039
COCCOC(=O)N1C(=O)[C@@]2(c3cc(C#CCC(C(=O)OC)C(=O)OC)ccc31)[C@H](c1ccccc1OCCO)N1[C@H](c3ccccc3)[C@H](c3ccccc3)OC(=O)[C@H]1[C@@H]2C(=O)N1CCc2cc(OC)c(OC)cc2C1	-0.257	0.007	-0.126	0.319	1.46	1.09	1.27	-0.285 (inactive)	0.638	-0.0655	1.56	0.502 (inactive)	0.979 (inactive)	3.89 (inactive)	2.42	1.92 (inactive)	-0.0373	1.64	0.729	0.0637
CCCCCN1CC=CC23O[C@@H]4C=CCOC(=O)[C@@H]4[C@H]2C(=O)N(CCCO)[C@@H]3C1=O (stereo not given in full)	-0.295	0.777	-0.195	-0.549	-0.661	2.05	1.27	-0.482 (inactive)	-0.643	-0.236	1.55	0.811 (inactive)	-0.717 (inactive)	-1.05 (inactive)	3.5	3.09 (inactive)	-0.221	0.243	0.0152	-0.185
